According to PubChem BioAssay (NCATS):
Inconclusive results are not listed. A call without a number means that no potency is given here. Calls of active or inactive are those of the source. Calls come from the whole dose curve; as a rule, active = well fitted cell-killing curve with a large enough effect; inconclusive = small, poorly fitted or top-dose-only effect; inactive = flat fitted curve, though single readings scatter.

Assay: Cell Viability - LYMP2-024 (AID 988); note: nearly all actives have a fitted effect of over 60% in size
Details: LYMP2-024 lymphoblastoid cell viability; series mostly up to 92.2 µM
Source text: NIH Chemical Genomics Center [NCGC]
NIH Molecular Libraries Screening Centers Network [MLSCN]
National Institutes of Environmental Health Sciences [NIEHS]
National Toxicology Program [NTP]
We have developed a 1536-well cell-based assay for quantitative high throughput screening (qHTS) against a number of cell lines to determine in vitro cytotoxicity of small molecules. This particular assay uses a human lymphoblastoid cell line (LYMP2-024) purchased from Coriell Institute for Medical Research.
NCGC Assay Protocol Summary:
The CellTiter-Glo luminescent cell viability assay (Promega) is a homogeneous method to measure the number of viable cells in culture. The end point readout of this assay is based on quantitation of intracellular ATP, an indicator of metabolic activity, using the luciferase reaction. Luciferase catalyzes the oxidation of beetle Luciferin to oxyluciferin and light in the presence of ATP. The luminescent signal is proportional to amount of ATP present.
Using the CellTiter-Glo luminescent cell viability assay, the amount of cellular ATP was measured in the lymphoblastoid cell line with complete culture medium following compound treatment for 24 hours. The assay was performed in opaque white Kalypsys 1536-well plates. In the screen, tetraoctylammonium bromide was used as positive control. Library compounds were measured for their ability to cause acute toxicity in the cell line, as reflected by a decrease in intracellular ATP levels, in a concentration-dependent manner. […] AC50 values were determined from concentration-response data modeled with the standard Hill equation.
qHTS protocol for CellTiter Glo lymphoblastoid cellular assay
[Step] [Parameter] [Value] [Description]
1. Reagent; 5 uL; 2500 lymphoblastoid cells/well
2. Time; 5 hr; 37 C incubation
4. Controls; 23 nL; Tetraoctylammonium bromide 6.4pM to 92 uM
5. Time; 24 hr; 37 C incubation
6. Reagent; 5 uL; CellTiter Glo reagent
7. Time; 30 min; Room Temperature
8. Detection; Luminescence; Viewlux plate reader
Keywords: cell viability, cytotoxicity, lymphoblastoid cell line, luminescence, NTPHTS, NTPHTS_NCGC, NIEHS, DSSTox, MLSMR, MLSCN, NIH Roadmap, qHTS, NCGC
Potency is the fitted concentration of half-maximal effect.

| Structure (SMILES) | Potency |
| --- | --- |
| O=C(O)Cc1cccc2ccccc12 | inactive |
| CN(C)CCC(c1ccccc1)c1ccccn1 (centres undefined) | inactive |
| O=C1NC(=O)C(c2ccccc2)(c2ccccc2)N1 | inactive |
| O=c1c(-c2ccc(O)cc2)coc2cc(O)ccc12 | inactive |
| CCCNC(=O)NS(=O)(=O)c1ccc(Cl)cc1 | inactive |
| CCn1cc(C(=O)O)c(=O)c2ccc(C)nc21 | inactive |
| CC(=O)c1ccc(S(=O)(=O)NC(=O)NC2CCCCC2)cc1 | inactive |
| O=C(O)c1cc(O)c2c(c1)C(=O)c1cccc(O)c1C2=O | inactive |
| CCCCC1C(=O)N(c2ccccc2)N(c2ccccc2)C1=O | inactive |
| CC/C(=C(\c1ccccc1)c1ccc(OCCN(C)C)cc1)c1ccccc1 | 50.1 µM (active) |
| CC(=O)O[C@]1(C(C)=O)CC[C@H]2[C@@H]3C=C(Cl)C4=CC(=O)[C@@H]5C[C@@H]5[C@]4(C)[C@H]3CC[C@@]21C | inactive |
| O=c1[nH]cnc2c1ncn2[C@H]1CC[C@@H](CO)O1 | inactive |
| CC1=C(/C=C/C(C)=C/C=C/C(C)=C/C(=O)Nc2ccc(O)cc2)C(C)(C)CCC1 | 39.8 µM (active) |
| O=c1c(O)c(-c2ccc(O)cc2)oc2cc(O)cc(O)c12 | inactive |
